PubChem BioAssay AID2069 (Sanford-Burnham Center for Chemical Genomics, 2009)
Out of some 1,200 compounds screened, about 210 (18%) were called active. No stated cut-off is given here; in the data, active means inhibition above about 30%; inactive means the rest. Only a sample is shown.

Assay: HTRF signal interference by compounds, confirmation, artefact control for SUMOylation inhibitor project, biochemical, uHTS (AID 2069)
Conditions: HTRF interference counterscreen, fluorescence, at 35 µM, stronger effect = higher value

SMILES | inhibition
CCOc1ccc(S(=O)(=O)N2CCCC(C(=O)NCc3ccco3)C2)cc1 (stereo not given) | -1.5% (inactive)
N#Cc1c(-c2ccco2)cc(-c2cccnc2)nc1N | 25.1% (inactive)
CC(=O)Nc1ccc(NC2=C/C(=N/S(=O)(=O)c3cccs3)c3ccccc3C2=O)cc1 | -7.75% (inactive)
O=c1[nH]c(Nc2ccccc2)cc2ccccc12 | 41% (active)
CC(=O)c1sc2nc(CSc3nnnn3-c3ccccc3)[nH]c(=O)c2c1C | 0.9% (inactive)
CC1CCN(CCCn2c(=S)[nH]c3ccc(N4CCOCC4)cc3c2=O)CC1 | 52.3% (active)
Cc1ccc(NC(=O)CSc2nnc(-c3ccco3)c(-c3ccco3)n2)cc1 | 0.35% (inactive)
CN(Cc1ccco1)C(=O)c1cc2c(s1)-c1ccc(Cl)cc1S(=O)(=O)C2 | -9.15% (inactive)
COc1cccc(C(c2c(C)[nH]n(-c3ccccc3)c2=O)c2c(C)[nH]n(-c3ccccc3)c2=O)c1OC | -27.4% (inactive)
NN1C(=O)/C(=C\c2ccco2)SC1=S | 4.75% (inactive)
CCCCCCCC(=O)Nc1ccc(C(=O)N/N=C/c2cccc([N+](=O)[O-])c2)cc1 | -8.25% (inactive)
Cc1ccc(NC(=O)Nc2cccn(Cc3c(F)cccc3Cl)c2=O)cc1 | 3.65% (inactive)
O=C(Nc1ccccc1O)c1cc(S(=O)(=O)N2CCOCC2)c(Cl)cc1Cl | 10.6% (inactive)
S=C(NCc1ccc2c(c1)OCO2)Nc1ccc2nsnc2c1 | -0.25% (inactive)
CCN(CC)Cc1c(O)ccc2c(=O)c(Oc3ccccc3OC)coc12 | 42.6% (active)
C[n+]1cccc2cccc([O-])c21 | 5.4% (inactive)
O=C(Nc1ccc2nsnc2c1)N1CCCCC1 | 12.4% (inactive)
O=C(Nc1cccc2nsnc12)c1ccc(-c2ccc(Br)cc2)o1 | 22.6% (inactive)
COc1cc2c(C#N)c(N3CCN(c4ccccc4OC)CC3)nc(N)c2c(N)n1 | 16.6% (inactive)
O=C(CCCN1C(=O)/C(=C/c2ccco2)SC1=S)Nc1ccccc1C(=O)O | 1.8% (inactive)
O=C1C(=O)c2ccccc2C(O)=C1CCCCl | -11.4% (inactive)
COc1ccccc1NC(=O)c1sc2nc(-c3ccco3)ccc2c1N | 26.8% (inactive)
COCCNC(=O)Nc1ccc2nc(-c3ccco3)c(-c3ccco3)nc2c1 | 52.4% (active)
COCCNC(=O)c1c(N)n(CCCn2ccnc2)c2nc3ccccc3nc12 | 40% (active)
COc1cc(C)c2c(c1C=O)Oc1c(c(C)c(O)c3c1C(O)OC3=O)OC2=O (stereo not given) | 12.4% (inactive)

SMILES | inhibition
COc1cc([N+](=O)[O-])cc(/C=N/NC(=O)CC#N)c1O | 21.6% (inactive)
Cc1ccccc1N=Cc1cc2c(cc1[N+](=O)[O-])OCO2 | -2.65% (inactive)
CCOC(=O)COc1nc(-c2ccco2)cc(-c2ccco2)c1C#N | 22.2% (inactive)
C=CCn1c(NC(=O)c2ccccc2Cl)c(C#N)c2nc3ccccc3nc21 | 28.9% (inactive)
S=c1[nH]nc(-c2cc(-c3ccco3)[nH]n2)n1-c1cccc2ccccc12 | -16.1% (inactive)
CCCN(C(=O)c1cc2c(s1)CCC2)c1c(N)n(Cc2ccccc2)c(=O)[nH]c1=O | -3.9% (inactive)
Cc1ccc(NC(=O)CN2C(=O)S/C(=C\c3ccc(-c4cccc(C(=O)O)c4C)o3)C2=O)cc1C | 26.3% (inactive)
Cc1ccc2nsnc2c1NC(=O)c1ccc(-c2cc(Cl)ccc2Cl)o1 | 20.6% (inactive)
CC(=O)c1ccc(-c2ccc(/C=C(/Sc3n[nH]c(C)n3)C(=O)O)o2)cc1 | -9.75% (inactive)
O=C1OC(Nc2ccc3ncccc3c2)c2ccccc21 (stereo not given) | 24% (inactive)
CC(=O)C1C(=O)C=C(c2ccco2)CC1c1ccccc1 (stereo not given) | 0.4% (inactive)
NNc1nc2c(Cl)ccc(Cl)c2s1 | -0.55% (inactive)
CC(=O)c1ccc2c(c1)C1C=CCC1C(C(=O)O)N2 (stereo not given) | 70.7% (active)
COCCn1c(N)c(C#N)c2nc3ccccc3nc21 | 43.9% (active)
O=C1/C(=C/c2coc3ccc(O)cc3c2=O)SC(=S)N1c1ccccc1 | 4.9% (inactive)
COc1cc(/C=N/NC(=O)c2ccccc2O)ccc1OCC(=O)Nc1ccccc1 | 15.4% (inactive)
Cc1[nH]n(-c2ncc(-c3ccccc3)s2)c(=O)c1C(c1ccc(Cl)cc1)C(C#N)C#N (stereo not given) | -20.6% (inactive)
Cc1onc(-c2ccccc2Cl)c1C(=O)NCc1ccco1 | 11.2% (inactive)
CCN(CC)S(=O)(=O)c1ccc(O)c(NC(=O)c2cc(-c3cc(OC)c(OC)c(OC)c3)nc3ccccc23)c1 | 16.9% (inactive)
CC(C)CC(=O)Nc1ccc2oc(-c3cccnc3)nc2c1 | 42.5% (active)
O=C(O)c1cccc(N2C(=O)/C(=C/c3ccc(SCc4ccc(Cl)cc4)o3)SC2=S)c1 | 14.9% (inactive)
CN(C)C=Nc1ccc2nc3c(cc2c1)[nH]c1ccccc13 | 53.9% (active)
COCCN(CCOC)c1nc(N)c2c(N)nc3c(c2c1C#N)CC(=O)N3Cc1ccc(Cl)cc1 | 27.9% (inactive)
Cc1ccc(N2CCN(Cc3ccccc3)CC2=O)c(C)c1 | -6.45% (inactive)
O=c1c(-c2ccccc2)coc2c(CN3CCCC3)c(O)ccc12 | 42% (active)

SMILES | inhibition
O=C1Nc2ccc([N+](=O)[O-])cc2C1=Nc1cccc(CO)c1 | 3.75% (inactive)
[O-]/C(=C(\C(=S)Nc1cccc2ccccc12)[n+]1ccccc1)c1ccc(Cl)s1 | -8.3% (inactive)
CN1C(=O)c2cccc3c(S(=O)(=O)NCc4ccco4)ccc1c23 | 11.9% (inactive)
Cc1ccc(/C=N/NC(=O)c2cccc(S(=O)(=O)Nc3cccc(Cl)c3)c2)o1 | 9.55% (inactive)
NNC(=O)c1oc2nc(-c3ccco3)cc(-c3ccco3)c2c1N | 9.15% (inactive)
Oc1ccc(C=Nc2cccc3ccccc23)c(O)c1 | 0.55% (inactive)
O=C1C2C3C=CC(C3)C2C(=O)N1CNc1ccc(O)cc1 (stereo not given) | -8.05% (inactive)
COc1ccc(C(=O)N2CCC(O)(c3ccc(F)cc3)CC2)cc1OC | 39% (active)
O=C1C=C(O)CC(c2ccco2)C1 (stereo not given) | 5.85% (inactive)
COCCN=c1scc(-c2ccco2)n1/N=C/c1ccc(O)c(O)c1O | -18.7% (inactive)
O=C(Cc1cc(=O)[nH][nH]1)N/N=C/c1cccc2ccccc12 | -6.95% (inactive)
COc1ccc(OC)c(/C=N/NC(=O)CCc2ccc(O)c(O)c2)c1 | 17.9% (inactive)
CC1=CC(C)(C)N2C(=O)C(=Nc3ccc(O)cc3)c3cccc1c32 | -3.6% (inactive)
O=c1cc(CSc2nnnn2-c2ccccc2)nc(Nc2ccc(F)cc2)[nH]1 | 3.3% (inactive)
COc1ccc(Br)cc1C1CC(=O)N2CN(Cc3ccccc3)CSC2=C1C#N (stereo not given) | -9.75% (inactive)
N=c1c(S(=O)(=O)c2ccccc2)cc2c(=O)n3ccccc3nc2n1Cc1ccco1 | 14.8% (inactive)
CN(C)CCNS(=O)(=O)c1ccc2c3c(cccc13)C(=O)N2 | 60.6% (active)
O=C(O)c1cccc(Cn2c(Cl)c(/C=N/NC(=O)c3cc4ccccc4cc3O)sc2=O)c1 | -2% (inactive)
CCc1ccc(/C=C2/SC(=S)N(CCC(=O)Nc3ccc(C(=O)O)cc3)C2=O)cc1 | 8.2% (inactive)
Nc1ccc2oc(-c3cccs3)nc2c1 | 37.1% (active)
Cc1ccc(/C=C2/SC(=S)N(c3ccc(S(=O)(=O)Nc4nccs4)cc3)C2=O)cc1 | -9.3% (inactive)
O=C(N/N=C/c1ccc(-c2cccc([N+](=O)[O-])c2)o1)c1ccccc1O | 2.3% (inactive)
Cc1ccc(C)c(S(=O)(=O)C(C#N)c2nc3ccccc3nc2N2CCCC2)c1 (stereo not given) | 1.8% (inactive)
CCOc1cccc2cc(-c3nnc(NCc4ccco4)s3)c(=O)oc12 | 26.9% (inactive)
COc1ccc(NC(=S)Nc2ccc3nccnc3c2)cc1 | 8.85% (inactive)

SMILES | inhibition
COc1ccccc1CNC(=O)COC(=O)c1cc(-c2ccco2)nc2ccccc12 | 12.6% (inactive)
Cc1cccc(/C=N/NC(=O)C(C)Nc2cccc3ccccc23)n1 (stereo not given) | 1.6% (inactive)
CCN(CC)C(=O)COc1ccc2oc(-c3ccco3)cc(=O)c2c1 | 43.6% (active)
Cc1ccc(-c2nc3cc(N)ccc3o2)cc1 | 55.7% (active)
O=C(NNc1cc(N2CCOCC2)nc(N2CCOCC2)n1)c1ccc(Cl)c(Cl)c1 | -6.9% (inactive)
O=C(N/N=C/c1ccc(N2CCOCC2)cc1)c1ccccc1NS(=O)(=O)c1cccs1 | 24.1% (inactive)
O=C(/C=C/c1cccs1)Nc1scc(-c2ccccc2)c1C(=O)O | 26.6% (inactive)
COc1ccc(C=Nc2cccc3ncccc23)cc1 | -4.65% (inactive)
O=C1C=C(Nc2ccccc2C(=O)O)c2ccccc2C1=O | -7.25% (inactive)
Nc1ccc2nc(-c3ccccc3)sc2c1 | 66% (active)
O=[N+]([O-])c1c(NCc2ccccc2)cc(N2CCc3ccccc3C2)c2nonc12 | 0.75% (inactive)
Cc1cc(NC(=O)CSc2nnc(Nc3ccccc3C)s2)no1 | -1.2% (inactive)
O=C(NNc1cc(N2CCOCC2)nc(N2CCOCC2)n1)c1ccc([N+](=O)[O-])cc1 | 1.6% (inactive)
O=C(Nc1ccccc1)Nc1ccno1 | 47.1% (active)
CN(C)/C=N/c1nc2nccc(-c3cccc(Cl)c3)n2n1 | 57.1% (active)
CN(C)c1cc(N/N=C/c2ccc(Cl)cc2)nc(N(C)C)n1 | 7% (inactive)
Cc1ccccc1S(=O)(=O)Nc1nc2ccccc2nc1N1CCc2ccccc2C1 | -3.1% (inactive)
N#Cc1c(N)nc2c(c1-c1ccc3c(c1)OCO3)CCc1ccccc1-2 | 13.8% (inactive)
CCOc1ccc(NC(=S)Nc2ccc3nsnc3c2)cc1 | 19.4% (inactive)
CCOc1cc(/C=C2\C(=O)N(c3ccc(C(N)=O)cc3)N=C2C)ccc1OC(=O)c1cccs1 | -9.6% (inactive)
O=C(O)COc1ccccc1C(Nc1cccnc1)c1cc(Cl)c2cccnc2c1O (stereo not given) | 30.4% (active)
COc1cc(C2c3c(oc4ccccc4c3=O)C(=O)N2c2nccs2)ccc1O (stereo not given) | 7.95% (inactive)
Cc1ccc(-n2c(-c3cc(-c4ccco4)[nH]n3)n[nH]c2=S)c(Br)c1 | 16.4% (inactive)
Cc1nnc(N/N=C\c2ccc(-c3ccccc3[N+](=O)[O-])o2)n1N | 16% (inactive)
CCC(=O)OCCNc1cc(Sc2nc3ccccc3s2)c2nonc2c1[N+](=O)[O-] | 1.05% (inactive)
